Records with an inconclusive call do not appear. The source made the active and inactive calls. Calls follow the shape of the dose curve; as a rule, active = well fitted inhibition curve with a large enough effect; inconclusive = small, poorly fitted or top-dose-only effect; inactive = flat fitted curve, though single readings scatter.
How the values were obtained:
Experiment in all cases: qHTS profiling for inhibitors of Plasmodium falciparum proliferation (AID 504749); also: nearly all actives have a fitted effect of over 60% in size
Details in all cases: P. falciparum in erythrocytes, SYBR Green DNA, 72 h; series mostly up to 28.7 µM
[1] = test system: CP265
Procedure, shortened: (§1)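 In a 72 h erythrocytic culture (37 C, humidified, 5% CO2) at 2.5% hematocrit and 0.3% starting parasitemia, compounds were tested; SYBR Green I in detergent lysis buffer stained parasite DNA overnight.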

[2] = test system: CP266
Procedure, shortened: as §1

[3] = test system: CP268
Procedure, shortened: as §1

[4] = test system: CP269
Procedure, shortened: as §1

[5] = test system: CP286
Procedure, shortened: as §1

[6] = test system: CP291
Procedure, shortened: as §1

[7] = test system: CP297
Procedure, shortened: as §1

[8] = test system: CP305
Procedure, shortened: as §1

[9] = test system: CP315
Procedure, shortened: as §1

[10] = test system: CP325
Procedure, shortened: as §1

Measured: Potency
Potency is read from the fitted curve at half-maximal effect.

N[C@H](Cc1c[nH]c2ccccc12)C(=O)O
inactive: all assays above

CCCCOc1ccc(C(=O)CCN2CCCCC2)cc1
inactive: all assays above

N[C@@H](Cc1cnc[nH]1)C(=O)O
inactive: all assays above

NCCC(O)(P(=O)(O)O)P(=O)(O)O
inactive: all assays above

Cc1cccn2c(=O)c(-c3nnn[nH]3)cnc12
inactive: all assays above

O=C1CCC(c2ccc(-n3ccnc3)cc2)=NN1
inactive: all assays above

C[C@H]1[C@H](NC(=O)/C(=N/OC(C)(C)C(=O)O)c2csc(N)n2)C(=O)N1S(=O)(=O)O (stereo in doubt)
inactive: all assays above

Cc1cc(O)c(C(C)C)cc1Cl
inactive: all assays above

C1CCc2nnnn2CC1
inactive: all assays above

Cc1ncc(CSSCc2cnc(C)c(O)c2CO)c(CO)c1O
inactive: all assays above

CCn1cc(C(=O)O)c(=O)c2cnc(N3CCCC3)nc21
inactive: all assays above

COCc1c(C(C)C)nc(C(C)C)c(/C=C/[C@@H](O)C[C@@H](O)CC(=O)O)c1-c1ccc(F)cc1
inactive: all assays above

CC(C)COC(=O)OCN1C(=O)CN(CCN2CC(=O)N(COC(=O)OCC(C)C)C(=O)C2)CC1=O
inactive: all assays above

OCc1ccccc1O
inactive: all assays above

Nc1ccc(C(=O)O)cc1
inactive: all assays above

COC1=CC(=O)C[C@@H](C)[C@]12Oc1c(Cl)c(OC)cc(OC)c1C2=O
inactive: all assays above

CC(=O)OCC(=O)NCCCOc1cccc(CN2CCCCC2)c1
inactive: all assays above

CC/C(=C(/CC)c1ccc(O)cc1)c1ccc(O)cc1
inactive: all assays above

O=C(CCN1CCC(c2ccccc2)C1)c1ccc2c(c1)OCCO2 (stereo not given)
inactive: all assays above

CCOC(=O)n1ccn(C)c1=S
inactive: all assays above

CCCCOc1ccc(OCCCN2CCOCC2)cc1
inactive: all assays above

C[C@]12CC[C@@H]3c4ccc(O)cc4CC[C@H]3[C@@H]1CC[C@@H]2O
inactive: all assays above

C[N+]1(CCCCC[N+]2(C)CCCC2)CCCC1
inactive: all assays above

CN1C(CCl)Nc2cc(Cl)c(S(N)(=O)=O)cc2S1(=O)=O (stereo not given)
inactive: all assays above

O=C(COc1ccc(Cl)cc1)N1CCN(Cc2ccc3c(c2)OCO3)CC1
inactive: all assays above

CN1C2CCC1CC(OC(=O)c1c[nH]c3ccccc13)C2 (stereo not given)
inactive: all assays above

CCC(=O)c1c(O)cc(O)cc1O
inactive: all assays above

COc1cc(C(=S)N2CCOCC2)cc(OC)c1OC
inactive: all assays above

Nc1cc(Cl)c(NC2=NCCN2)c(Cl)c1
inactive: all assays above

Cc1c(C(N)=O)cc([N+](=O)[O-])cc1[N+](=O)[O-]
inactive: all assays above

COc1ccc(C2C(=O)c3ccccc3C2=O)cc1
inactive: all assays above

C#C[C@]1(OC(C)=O)CC[C@H]2[C@@H]3CCC4=C[C@@H](OC(C)=O)CC[C@@H]4[C@H]3CC[C@@]21C
inactive: all assays above

CCOC(=O)OC(C)OC1=C(C(=O)Nc2ccccn2)N(C)S(=O)(=O)c2ccccc21 (stereo not given)
inactive: all assays above

C[C@H]1C[C@H]2[C@@H]3CCC4=CC(=O)C=C[C@]4(C)[C@@]3(Cl)[C@@H](O)C[C@]2(C)[C@@]1(O)C(=O)CO
inactive: all assays above

CC(C)(C)CC(C)(C)c1ccc(OCCOCC[N+](C)(C)Cc2ccccc2)cc1
active: [1] 4.47 µM | [2] 4.26 µM | [3] 4.26 µM | [4] 3.79 µM | [5] 2.24 µM | [6] 4.78 µM | [7] 4.26 µM | [8] 4.78 µM | [9] 4.78 µM | [10] 4.78 µM

CN=C(NC#N)NCCSCc1csc(N=C(N)N)n1
inactive: all assays above

COC(=O)[C@@H]1CC2=CC(=O)CC[C@]2(C)[C@@]23O[C@@H]2C[C@@]2(C)[C@@H](CC[C@@]24CCC(=O)O4)[C@H]13
inactive: all assays above

CC1=C(C(=O)OC(C)C)C(c2cccc([N+](=O)[O-])c2)C(C(=O)OC2CN(C(c3ccccc3)c3ccccc3)C2)=C(N)N1 (stereo not given)
active: [1] 7.94 µM | [2] 9.53 µM | [3] 9.53 µM | [4] 8.49 µM | [5] 5.01 µM | [6] 8.49 µM | [7] 13.5 µM | [8] 7.57 µM | [9] 13.5 µM | [10] 6.01 µM

CC1(C)CCC(NC(=O)[C@@H](N)CCC(=O)O)CC1
inactive: all assays above

COc1cc(NS(C)(=O)=O)ccc1Nc1c2ccccc2nc2ccccc12
active: [1] 1 µM | [2] 5.36 µM | [3] 3.38 µM | [4] 4.78 µM | [5] 2 µM | [6] 1.69 µM | [7] 4.78 µM | [8] 3.38 µM | [9] 6.75 µM | [10] 4.26 µM

CCC(C(=O)OCCN(CC)CC)c1ccccc1 (stereo not given)
inactive: all assays above

CC[N+](CC)(CCNC(=O)C(=O)NCC[N+](CC)(CC)Cc1ccccc1Cl)Cc1ccccc1Cl
active: [1] 0.562 µM | [2] 2.69 µM | [3] 7.57 µM | [4] 4.78 µM | [5] 0.891 µM | [6] 6.75 µM | [7] 2.69 µM | [8] 3.01 µM | [9] 3.79 µM | [10] 3.38 µM

Cc1cc(=O)n(-c2ccccc2)n1C
inactive: all assays above

CC(=O)Nc1c(I)cc(I)c(C(=O)O)c1I
inactive: all assays above
